Test results taken from PubChem BioAssay (NCATS).
Activity calls are given as the source filed them. The call rests on the fitted dose curve; in most records, active means well fitted curve in the direction sought with a large enough effect; inconclusive means small, poorly fitted or top-dose-only effect, or another doubt; inactive means no such curve, though single readings can be large or run the other way.

Assay: qHTS for compounds that reverse cellular toxicity of Amyloid beta (A-beta) peptide in yeast: LOPAC Validation Assay (AID 720559)
Details: yeast expressing A-beta; series mostly up to 46.1 µM; growth rescue, positive = activation: at the top concentration
From the text: The A-beta peptide is produced by the processing of the amyloid precursor protein (APP) by two proteases, beta and gamma secretases. […] A-beta42 is regarded as the most amyloidogenic form due to its hydrophobicity; however, precisely how A-beta42 induces neurotoxicity is unclear. To understand further this biology and its potential therapeutic implications for human neurodegenerative disease, a quantitative high-throughput screen for compounds that reverse the cellular toxicity of the A-beta peptide was developed.
A yeast based screen was used because it recapitulates the salient feature of protein mis-folding disorder accurately. This cell-based phenotypic screen provides a significant, unbiased advantage by letting the compounds and models inform us which proteins or pathways are most relevant. The ideal chemical candidates would therefore have activity in both our primary yeast and secondary neuronal toxicity assays, as well as in mouse models. They will be valuable tools for dissecting diverse protein homeostasis pathologies and could potentially become the focus for future pre-clinical development. For this […] assay, inhibition of A-beta rescues the toxic effect in the yeast cell, resulting in increase of signals.
NIH Chemical Genomics Center [NCGC]
NIH Molecular Libraries Probe Centers Network [MLPCN]
Assay Submitter (PI): Susan Lindquist, Whitehead Institute, Massachusetts Institute of Technology
[1] Vassar R,et al (1999). Beta-secretase cleavage of Alzheimer's amyloid precursor protein by the transmembrane aspartic protease BACE. Science. 286: 735-741.
[2] Yan R, et al (1999). Membrane-anchored aspartyl protease with Alzheimer's disease beta-secretase activity. Nature.
Two and a half microliter / well of yeast growth medium were dispensed in a 1536 assay plate. Compounds were pinned using the Kalypsys robotic system followed by addition of 2.5 uL / well yeast solution. The assay plates were incubated at 30 C. After 48 hr, the absorbance signal at 600 nm was obtained using the PerkinElmer ViewLux plate reader to assess yeast growth. The data was normalized to the positive control of an equimolar mixture of ferric chloride (FeCl3) and clioquinol and to the negative control DMSO.

Question: Which “growth rescue, positive = activation” value does the source give for `Cc1ccc(C(=O)Nc2ccc(S(=O)(=O)O)c3cc(S(=O)(=O)O)cc(S(=O)(=O)O)c23)cc1NC(=O)c1cccc(NC(=O)Nc2cccc(C(=O)Nc3cc(C(=O)Nc4ccc(S(=O)(=O)O)c5cc(S(=O)(=O)O)cc(S(=O)(=O)O)c45)ccc3C)c2)c1` here?
Answer: -4.85% (inactive)

Question: For `O=c1c(O)c(-c2ccc(O)c(O)c2)oc2cc(O)cc(O)c12`, which “growth rescue, positive = activation” value is on record?
Answer: 6.35% (inactive)

Question: With `CN1CCN2c3ccccc3Cc3ccccc3C2C1` (stereo not given) as the compound, how does the “growth rescue, positive = activation” value read?
Answer: -2.37% (inactive)

Question: For `NC(=O)OCC(COC(N)=O)c1ccccc1`, which “growth rescue, positive = activation” value is on record?
Answer: -6.57% (inactive)

Question: With `NC(=O)NO` as the compound, how does the “growth rescue, positive = activation” value read?
Answer: -4.29% (inactive)

Question: Which “growth rescue, positive = activation” value does the source give for `CC1COc2c(N3CCN(C)CC3)c(F)cc3c(=O)c(C(=O)O)cn1c23` (stereo not given) here?
Answer: 0.45% (inactive)

Question: For `COc1cc2c(c(OC)c1OC)-c1ccc(OC)c(=O)cc1[C@@H](NC(C)=O)CC2`, which “growth rescue, positive = activation” value is on record?
Answer: -6.75% (inactive)

Question: Which “growth rescue, positive = activation” value does the source give for `OCCN1CCN(CCCN2c3ccccc3Sc3ccc(C(F)(F)F)cc32)CC1` here?
Answer: -2.67% (inactive)

Question: With `COc1ccccc1N1CCN(CC(O)COc2cccc3ccccc23)CC1` (stereo not given) as the compound, how does the “growth rescue, positive = activation” value read?
Answer: -0.441% (inactive)

Question: For `CC#C[C@]1(O)CC[C@H]2[C@@H]3CCC4=CC(=O)CCC4=C3[C@@H](c3ccc(N(C)C)cc3)C[C@@]21C`, which “growth rescue, positive = activation” value is on record?
Answer: -0.757% (inactive)

Question: For `NCCc1cnc[nH]1`, which “growth rescue, positive = activation” value is on record?
Answer: 10.9% (inactive)

Question: Which “growth rescue, positive = activation” value does the source give for `CN(C)CCCN1c2ccccc2CCc2ccc(Cl)cc21` here?
Answer: 0.543% (inactive)

Question: With `NC12CC3CC(CC(C3)C1)C2` as the compound, how does the “growth rescue, positive = activation” value read?
Answer: -8.09% (inactive)

Question: Which “growth rescue, positive = activation” value does the source give for `CC(CCc1ccc(O)cc1)NCCc1ccc(O)c(O)c1` (stereo not given) here?
Answer: 3.77% (inactive)

Question: With `O=c1c(-c2ccc(O)cc2)coc2cc(O)cc(O)c12` as the compound, how does the “growth rescue, positive = activation” value read?
Answer: -0.286% (inactive)

Question: Which “growth rescue, positive = activation” value does the source give for `CCOC(=O)C(C)(C)Oc1ccc(Cl)cc1` here?
Answer: -2.55% (inactive)

Question: With `Clc1ccc2c(c1)C(N1CCNCC1)=Nc1ccccc1O2` as the compound, how does the “growth rescue, positive = activation” value read?
Answer: 0.195% (inactive)

Question: With `COc1ccccc1OCC(O)CN1CCN(CC(=O)Nc2c(C)cccc2C)CC1` (stereo not given) as the compound, how does the “growth rescue, positive = activation” value read?
Answer: 0.214% (inactive)

Question: Which “growth rescue, positive = activation” value does the source give for `CC(C)NCC(O)c1ccc(O)c(O)c1` (stereo not given) here?
Answer: -3.84% (inactive)

Question: With `Cc1cnc(C(=O)NCCc2ccc(S(=O)(=O)NC(=O)NC3CCCCC3)cc2)cn1` as the compound, how does the “growth rescue, positive = activation” value read?
Answer: -3.18% (inactive)

Question: For `CN(C)c1nc(N(C)C)nc(N(C)C)n1`, which “growth rescue, positive = activation” value is on record?
Answer: -8.82% (inactive)

Question: For `CNCCCC12CCC(c3ccccc31)c1ccccc12`, which “growth rescue, positive = activation” value is on record?
Answer: 2.58% (inactive)

Question: Which “growth rescue, positive = activation” value does the source give for `O=C1Cc2cc(CCN3CCN(c4nsc5ccccc45)CC3)c(Cl)cc2N1` here?
Answer: -2.37% (inactive)

Question: With `NCCS(=O)(=O)O` as the compound, how does the “growth rescue, positive = activation” value read?
Answer: -4.99% (inactive)

Question: For `NC(CO)C(=O)NNCc1ccc(O)c(O)c1O` (stereo not given), which “growth rescue, positive = activation” value is on record?
Answer: 9.58% (inactive)

Question: For `O=C1c2c(O)ccc(O)c2C(=O)c2c(NCCNCCO)ccc(NCCNCCO)c21`, which “growth rescue, positive = activation” value is on record?
Answer: -30.3% (inactive)

Question: With `COc1ccc2[nH]cc(CCNC(C)=O)c2c1` as the compound, how does the “growth rescue, positive = activation” value read?
Answer: -6.15% (inactive)

Question: With `Cc1cc(C(C)(C)C)c(O)c(C)c1CC1=NCCN1` as the compound, how does the “growth rescue, positive = activation” value read?
Answer: -4.32% (inactive)

Question: Which “growth rescue, positive = activation” value does the source give for `O=C(C1CCCCC1)N1CC(=O)N2CCc3ccccc3C2C1` (stereo not given) here?
Answer: -12.4% (inactive)

Question: Which “growth rescue, positive = activation” value does the source give for `CCCCc1oc2ccccc2c1C(=O)c1cc(I)c(OCCN(CC)CC)c(I)c1` here?
Answer: -19.3% (inactive)

Question: Which “growth rescue, positive = activation” value does the source give for `CN1CCC(=C2c3ccccc3C=Cc3ccccc32)CC1` here?
Answer: -4.79% (inactive)

Question: With `CCC1(C)CC(=O)NC1=O` (stereo not given) as the compound, how does the “growth rescue, positive = activation” value read?
Answer: -7.22% (inactive)

Question: Which “growth rescue, positive = activation” value does the source give for `CN1CCC(=C2c3ccccc3CC(=O)c3sccc32)CC1` here?
Answer: 0.475% (inactive)

Question: Which “growth rescue, positive = activation” value does the source give for `C[C@H]1c2cccc(O)c2C(O)=C2C(=O)[C@]3(O)C(O)=C(C(N)=O)C(=O)[C@@H](N(C)C)[C@@H]3[C@@H](O)[C@@H]21` here?
Answer: 8.54% (inactive)

Question: With `CN(Cc1cnc2nc(N)nc(N)c2n1)c1ccc(C(=O)N[C@@H](CCC(=O)O)C(=O)O)cc1` as the compound, how does the “growth rescue, positive = activation” value read?
Answer: -5.18% (inactive)

Question: For `Cc1cc(C(C)(C)C)cc(C)c1CC1=NCCN1`, which “growth rescue, positive = activation” value is on record?
Answer: 2.95% (inactive)

Question: Which “growth rescue, positive = activation” value does the source give for `Clc1ccc(C(c2ccccc2Cl)C(Cl)Cl)cc1` (stereo not given) here?
Answer: -7.27% (inactive)

Question: Which “growth rescue, positive = activation” value does the source give for `NS(=O)(=O)c1cc2c(cc1Cl)NCNS2(=O)=O` here?
Answer: 2.78% (inactive)

Question: With `CC12CC3CC(C)(C1)CC(N)(C3)C2` as the compound, how does the “growth rescue, positive = activation” value read?
Answer: -1.23% (inactive)

Question: With `CN(C)CCC=C1c2ccccc2C=Cc2ccccc21` as the compound, how does the “growth rescue, positive = activation” value read?
Answer: -3.66% (inactive)
